Among the data in PubChem BioAssay are outcome and potentiation values, retold here.

For part of these data: Measured potencies and affinities stand elsewhere. Active and inactive are the calls of the source.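 Rule for the calls, unless noted: active = primary screen activator hit with a dose response curve and TRPC4 channel activation at any tested dose; inactive = no activation, no dose response, or not a primary hit.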

In assay [1] the test system is TRPC4 beta (transient receptor potential cation channel C4), mouse. As to the kind of experiment: activators of mouse TRPC4 channel, confirmation, cell-based, Fluo4 calcium, HEK293 TRPC4beta/mu-opioid, duplicates, 10 µM (AID 2426;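 active = fluorescence ratio normalized to control raised more than 50% in primary screen plus both repeat runs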). The note with it: Fluo4 calcium fluorescence, at 10 µM; hits give high values.
For assay [2], the system named is transient receptor potential cation channel C4 beta (TRPC4), mouse. In words: activators of mouse TRPC4 channel, confirmation, cell-based, second round, Fluo4, HEK293 TRPC4beta/mu-opioid, 1 µM (AID 2461;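 active = primary screen active and over 50% activation in each of two duplicate runs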). Conditions: Fluo4 calcium fluorescence, at 1 µM; hits give high values.
Assay [3] deals with TRPC4 (transient receptor potential cation channel C4 beta), mouse. In words: positive allosteric modulators of mouse TRPC4, confirmation, cell-based, second round, Fluo-4, HEK293 TRPC4beta/mu-opioid, 1 µM (AID 2554;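 active = primary screen hit whose fluorescence ratio, in both repeats, exceeds the weak agonist control mean by 3 SD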). Conditions: DAMGO EC20, Fluo-4 calcium flux, at 1 µM; hits give high values. Background: A change in cytosolic calcium serves as a functional read-out for many receptors and channels.

In assay [4] the test system is TRPC4 beta (transient receptor potential cation channel C4), mouse. As to the kind of experiment: positive allosteric modulators of mouse TRPC4, confirmation, cell-based, Fluo-4, HEK293 TRPC4beta/mu-opioid (AID 2555;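 active = primary screen hit whose calcium fluorescence ratio, in both repeats, exceeds the weak agonist control mean by 3 SD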). Conditions: DAMGO EC20, Fluo-4 calcium flux, at 10 µM; hits give high values.
The target of assay [5] is Short transient receptor potential channel 4 (Mus musculus) (UniProt Q9QUQ5). As to the kind of experiment: inhibitors of mouse TRPC4 channel, confirmation, cell-based, Fluo4, HEK293 TRPC4beta/mu-opioid (AID 2636;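 active = calcium signal cut by more than 3 SD below the full-agonist control yet still positive, in both repeats and the earlier primary screen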). Conditions: DAMGO, Fluo4 calcium flux, at 10 µM; hits give high values.
The target is the same in assay [6]. In words: inhibitors of mouse TRPC4 channel, confirmation, cell-based, second round, Fluo4, HEK293 TRPC4beta/mu-opioid, 1 µM (AID 2637;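 active = calcium signal ratio cut to more than 3 SD under the fully stimulated control mean yet still positive, in both repeats and the primary screen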). The note with it: Fluo4 calcium flux, DAMGO, at 1 µM; hits give high values.
The target is the same in assay [7]. In words: mouse TRPC4 channel activators, dose response, cell-based, HEK293 TRPC4/mu-opioid, Fluo-4 calcium (AID 434937).
For assay [8] the target is unchanged. As to the kind of experiment: TRPC4 positive allosteric modulators, dose response, cell-based, HEK293 TRPC4/mu-opioid, Fluo-4 calcium, EC20 DAMGO (AID 434941;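 active = earlier screen potentiator hit that boosts the TRPC4 ion channel at some dose, with a dose response; inactive = no potentiation, no dose response, or not a prior hit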;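 note: calcium entry triggered by an EC20 dose of DAMGO at the co-expressed mu-opioid receptor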).
For assay [9] the target is unchanged. In words: mouse TRPC4 channel inhibitors, dose response, cell-based, HEK293 TRPC4/mu-opioid, Fluo-4 calcium (AID 434942;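 active = primary screen inhibitor hit that blocks the TRPC4 channel at some tested dose, yielding a dose curve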).
In assay [10] the target is Short transient receptor potential channel 6 (Mus musculus) (UniProt Q61143). As to the kind of experiment: inhibition of mouse TRPC6 channel, confirmation, selectivity assay for TRPC4 inhibitor project, cell-based, HEK293, membrane potential dye, duplicate (AID 434948;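 active = active in primary screen and both duplicates, each dropping signal beyond three positive-control SD with fluorescence still positive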). Conditions: HEK293 TRPC6, membrane potential dye fluorescence, at 10 µM, stimulated with maximal-effect acetylcholine; hits give high values.

The target is the same in assay [11]. As to the kind of experiment: activation of mouse TRPC6 channel, confirmation, selectivity assay for TRPC4 activator project, cell-based, HEK293, membrane potential dye, duplicate (AID 434950;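 active = membrane potential signal rise above negative control mean plus 3 SD in both duplicates, also active in the earlier TRPC4 screen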). The note with it: HEK293 TRPC6, membrane potential fluorescence, at 10 µM; hits give high values.
For assay [12] the target is unchanged. As to the kind of experiment: TRPC6 potentiation by TRPC4 potentiator hits, confirmation, selectivity assay for TRPC4 potentiator project, HEK293 cells, membrane potential dye, duplicate (AID 434952;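 active = compound raising the membrane signal above positive-control mean plus 3 SD in both repeats, and a primary screen hit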). The note with it: HEK293 TRPC6, membrane potential dye fluorescence, at 10 µM, maximal acetylcholine added after compound; hits give high values.
Assay [13] addresses Short transient receptor potential channel 4 (Mus musculus) (UniProt Q9QUQ5). As to the kind of experiment: calcium flux activators in TRPC4/5HT1a cells, counter-screen for TRPC4 activator project, cell-based, second counter screen, HEK293 TRPC4/5HT1a, Fluo-4 (AID 434977;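 active = calcium signal rise above buffer-control mean plus 5 SD in both duplicates, and also a hit in the primary screen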). The note with it: Fluo-4 calcium flux, at 10 µM; hits give high values.
Assay [14] is described as follows: calcium flux inhibitors in TRPC4/5HT1a cells, confirmation, counter-screen for TRPC4 inhibitor project, cell-based, second counter screen, HEK293 TRPC4/5HT1a, Fluo-4 (AID 434978;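 active = primary screen active whose calcium signal fell more than 3 SD beyond the full-serotonin control mean in both duplicate plates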;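 note: serotonin given first at submaximal then at maximal dose after compound preincubation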). The note with it: Fluo-4 calcium flux, at 10 µM, serotonin added to trigger calcium flux; hits give high values.
The test system of assay [15] is TRPC4 (mouse), co-expressed with 5HT1a in HEK293. As to the kind of experiment: calcium flux potentiators in TRPC4/5HT1a cells, confirmation, counter-screen for TRPC4 potentiator project, cell-based, second counter screen, HEK293 TRPC4/5HT1a, Fluo-4 (AID 434979;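 active = signal rise over 3 SD above mean of control wells given weak agonist, in both repeats and first screen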). Conditions: Fluo-4 calcium flux, at 10 µM, serotonin added at its EC20 dose; hits give high values.
Assay [16] is described as follows: calcium flux activation in mu-opioid HEK293 cells, confirmation, counter-screen for TRPC4 activator project, cell-based, HEK293 mu-opioid receptor line (AID 449723;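 active = hit in primary screen, with calcium signal over 5 SD above buffer well mean in both duplicates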;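 note: counter screen cells carry the mu-opioid receptor alone and lack TRPC4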). The note with it: Fluo-4 calcium fluorescence, at 10 µM; hits give high values.
Assay [17] can be described thus: calcium flux enhancement in mu-opioid HEK293 cells, confirmation, counter-screen for TRPC4 allosteric potentiator project, cell-based, HEK293 mu-opioid receptor line (AID 449724;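 active = calcium signal rise more than 3 SD above the low-dose agonist control mean, in both duplicate plates and the primary screen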;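 note: HEK293 cells carrying mu-opioid receptor only with no TRPC4 channel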). The note with it: Fluo-4 calcium flux, at 10 µM, compound added before EC20 DAMGO stimulus; hits give high values.

Chain of Short transient receptor potential channel 6 (Mus musculus) (Q61143 whole entry, looked up): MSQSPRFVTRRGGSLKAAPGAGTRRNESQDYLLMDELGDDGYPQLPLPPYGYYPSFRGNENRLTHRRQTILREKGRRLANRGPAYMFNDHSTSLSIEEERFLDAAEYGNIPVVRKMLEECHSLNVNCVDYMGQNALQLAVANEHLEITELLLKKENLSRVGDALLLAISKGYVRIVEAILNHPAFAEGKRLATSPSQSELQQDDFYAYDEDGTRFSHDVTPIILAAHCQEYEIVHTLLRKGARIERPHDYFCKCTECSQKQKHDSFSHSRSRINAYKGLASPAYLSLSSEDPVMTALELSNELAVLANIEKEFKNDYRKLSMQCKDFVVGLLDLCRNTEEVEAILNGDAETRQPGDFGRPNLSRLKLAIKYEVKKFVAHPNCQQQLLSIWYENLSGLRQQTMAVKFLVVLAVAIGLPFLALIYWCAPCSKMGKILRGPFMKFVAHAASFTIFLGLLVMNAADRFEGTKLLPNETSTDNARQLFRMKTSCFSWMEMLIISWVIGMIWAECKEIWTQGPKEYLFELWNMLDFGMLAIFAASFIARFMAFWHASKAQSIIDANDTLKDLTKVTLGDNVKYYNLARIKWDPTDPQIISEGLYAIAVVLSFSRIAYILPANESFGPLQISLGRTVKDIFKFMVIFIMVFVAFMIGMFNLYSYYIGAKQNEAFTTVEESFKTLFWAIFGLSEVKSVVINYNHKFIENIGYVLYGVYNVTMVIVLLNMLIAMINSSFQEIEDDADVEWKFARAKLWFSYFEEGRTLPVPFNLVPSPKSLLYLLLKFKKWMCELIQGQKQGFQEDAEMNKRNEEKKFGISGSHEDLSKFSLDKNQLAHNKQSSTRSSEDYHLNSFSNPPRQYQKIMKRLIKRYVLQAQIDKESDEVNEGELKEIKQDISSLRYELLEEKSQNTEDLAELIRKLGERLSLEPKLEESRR
Chain of Short transient receptor potential channel 4 (Mus musculus) (Q9QUQ5 whole entry, looked up): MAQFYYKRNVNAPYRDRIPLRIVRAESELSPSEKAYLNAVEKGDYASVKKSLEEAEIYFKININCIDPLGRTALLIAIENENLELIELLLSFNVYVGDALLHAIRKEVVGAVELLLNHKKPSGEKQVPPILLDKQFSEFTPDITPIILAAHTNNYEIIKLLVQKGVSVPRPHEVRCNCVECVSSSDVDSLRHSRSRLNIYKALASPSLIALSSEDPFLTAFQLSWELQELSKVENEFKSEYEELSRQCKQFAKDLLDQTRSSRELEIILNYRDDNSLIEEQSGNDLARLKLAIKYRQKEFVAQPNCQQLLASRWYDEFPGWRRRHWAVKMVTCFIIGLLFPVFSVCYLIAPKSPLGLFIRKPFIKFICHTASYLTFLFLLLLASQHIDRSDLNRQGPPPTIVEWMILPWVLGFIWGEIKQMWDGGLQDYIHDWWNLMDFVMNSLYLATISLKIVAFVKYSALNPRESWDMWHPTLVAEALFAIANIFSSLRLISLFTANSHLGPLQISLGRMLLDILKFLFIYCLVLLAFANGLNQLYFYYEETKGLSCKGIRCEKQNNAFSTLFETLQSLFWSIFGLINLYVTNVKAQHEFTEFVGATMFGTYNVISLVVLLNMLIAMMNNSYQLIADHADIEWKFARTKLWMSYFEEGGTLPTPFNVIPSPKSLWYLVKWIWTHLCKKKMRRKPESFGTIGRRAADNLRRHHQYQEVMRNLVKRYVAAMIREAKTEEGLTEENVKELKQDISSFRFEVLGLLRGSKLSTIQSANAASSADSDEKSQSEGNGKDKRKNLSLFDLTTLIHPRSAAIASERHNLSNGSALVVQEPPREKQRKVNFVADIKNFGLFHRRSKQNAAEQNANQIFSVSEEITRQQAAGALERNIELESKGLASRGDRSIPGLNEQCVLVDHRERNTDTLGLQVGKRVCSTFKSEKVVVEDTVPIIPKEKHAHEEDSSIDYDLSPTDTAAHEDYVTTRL

With `Cc1cc(Oc2ccc(C(C)(C)C)cc2)nc(N2CCOCC2)n1`, the result in assay [1], in assay [2], in assay [3], in assay [5], in [6] and in assay [7] was inactive. The outcome in [8], in [9], in assay [10], in assay [11], in assay [12] and in [13] was inactive. For the same molecule, the result in assay [14], in assay [16] and in [17] was inactive. The figures for the potentiation in assay [4] and in assay [15] were 7% (active) and 21.6% (active), respectively.
Turning to `Cc1ccc(Cl)c(OCCN2CCCC(C)C2)c1` (stereo not given), the result in assay [1], in assay [2], in assay [4], in assay [5], in [6] and in [7] was inactive. For the same molecule, the outcome in [8], in [9], in assay [10], in assay [11], in assay [12] and in [13] was inactive. For the same molecule, the result in assay [14], in assay [16] and in assay [17] was inactive. Besides, the potentiation in assay [3] was 25% (active); in [15], 7.06% (active).
Regarding `COc1ccc(-n2cc(CNCc3cnc4ccccn34)c(-c3cccc(F)c3)n2)cc1`, the result in [1], in assay [2], in [3], in [4], in assay [5] and in [6] was inactive. Moreover, the outcome in assay [7], in [8], in [9], in assay [10], in assay [11] and in [12] was inactive. Further, the outcome in assay [13], in [14], in assay [15], in assay [16] and in assay [17] was inactive.
`COc1ccc(OCCN(C)Cc2c(O)ccc3ccccc23)cc1`: the result in [1], in assay [2], in assay [3], in [4], in [5] and in [6] was inactive. In addition, the result in assay [7], in assay [8], in assay [9], in assay [10], in assay [11] and in assay [12] was inactive. The result in assay [13], in [14], in assay [15], in assay [16] and in assay [17] was inactive.
Take `CCN1CCN(c2ccc(S(=O)(=O)N3CCCCC3)cc2NC(=O)c2cccc(C(F)(F)F)c2)CC1`: the result in assay [1], in assay [2], in [3], in assay [5], in [6] and in [7] was inactive. The result in assay [8], in [9], in assay [10], in [11], in assay [12] and in [13] was inactive. The result in [14], in [16] and in assay [17] was inactive. Besides, the potentiation in assay [4] was 21% (active); in assay [15], 21.1% (active).
`COc1ccccc1CNCc1cc(Br)ccc1OC`: the result in assay [1], in assay [2], in [3], in [4], in assay [5] and in [6] was inactive. The result in assay [7], in assay [8], in [9], in assay [10], in assay [11] and in assay [12] was inactive. The result in [13], in [14], in assay [15], in assay [16] and in assay [17] was inactive.
For `COc1ccccc1-c1cc(-c2ccccc2)nc(=O)[nH]1`, the result in assay [1], in assay [2], in assay [3], in assay [5], in [6] and in assay [7] was inactive. Further, the result in assay [8], in [9], in assay [10], in assay [11], in [12] and in assay [13] was inactive. In addition, the result in assay [14], in assay [16] and in assay [17] was inactive. The potentiation was 22% (active) in assay [4] and 51.2% (active) in [15].
For `Cc1nn(-c2ccccc2)c2nc(-c3ccccc3)cc(C(=O)N3CCOCC3)c12`, the result in assay [1], in assay [2], in assay [3], in assay [5], in [6] and in assay [7] was inactive. In addition, the result in assay [8], in assay [9], in [10], in assay [11], in assay [12] and in assay [13] was inactive. For the same molecule, the outcome in assay [14], in assay [16] and in [17] was inactive. Besides, the results for the potentiation in assay [4] and in assay [15] were 15% (active) and 34.4% (active), respectively.
Turning to `O=C(NCCc1ccccc1)c1cnc2ccccc2n1`, the result in assay [1], in assay [2], in [3], in assay [5], in [6] and in assay [7] was inactive. Moreover, the outcome in [8], in assay [9], in assay [10], in assay [11], in assay [12] and in assay [13] was inactive. Also, the result in [14], in assay [16] and in assay [17] was inactive. In addition, the values for the potentiation in assay [4] and in assay [15] were 19% (active) and 27.4% (active), respectively.
Turning to `Cc1sc2ncnc(SCC(=O)N(C)C3CCS(=O)(=O)C3)c2c1C` (stereo not given), the result in assay [1], in assay [2], in assay [3], in [5], in [6] and in assay [7] was inactive. Besides, the outcome in assay [8], in [9], in assay [10], in [11], in [12] and in assay [13] was inactive. In addition, the outcome in [14], in assay [16] and in [17] was inactive. Further, the potentiation in assay [4] is 24% (active); in assay [15], 13.2% (active).
With `O=C(COC(=O)c1ccccc1C(=O)N1CCN(c2ccccc2)CC1)Nc1ccc(F)cc1`, the outcome in [1], in assay [2], in assay [3], in [5], in assay [6] and in assay [7] was inactive. For the same molecule, the outcome in assay [8], in assay [9], in assay [10], in [11], in assay [12] and in [13] was inactive. For the same molecule, the result in assay [14], in [16] and in [17] was inactive. Also, the potentiation in [4] is 16% (active); in assay [15], 50.1% (active).
As to `Cc1cccc(NC(=O)CNC(=O)CN2C(=O)NC3(CCCCC3C)C2=O)c1C` (stereo not given), the outcome in [1], in [2], in [3], in assay [4], in [5] and in assay [6] was inactive. For the same molecule, the outcome in [7], in assay [8], in assay [9], in assay [10], in assay [11] and in [12] was inactive. For the same molecule, the result in assay [13], in assay [14], in [15], in assay [16] and in assay [17] was inactive.
With `CCOC(=O)C1(CC2CC2)CCN(Cc2cn[nH]c2-c2cccc(F)c2)CC1`, the outcome in [1], in assay [2], in assay [3], in assay [4], in assay [5] and in [6] was inactive. Also, the outcome in assay [7], in assay [8], in [9], in assay [10], in assay [11] and in [12] was inactive. Also, the outcome in [13], in assay [14], in [15], in assay [16] and in assay [17] was inactive.
In the case of `CC[n+]1c(/C=C/c2ccc(OC(C)=O)c(OC)c2)ccc2ccccc21`, the outcome in assay [1], in [2], in [3], in assay [4], in assay [5] and in assay [6] was inactive. Further, the outcome in assay [7], in assay [8], in assay [9], in assay [10], in assay [11] and in assay [12] was inactive. Moreover, the result in assay [13], in assay [14], in assay [15], in assay [16] and in [17] was inactive.
Turning to `O=C(/C=C/c1ccccc1Cl)N(c1ccccn1)C1CCCCC1`, the outcome in [1], in [2], in assay [3], in [4], in assay [5] and in assay [6] was inactive. Further, the result in assay [7], in [8], in assay [9], in [10], in [11] and in [12] was inactive. Further, the outcome in [13], in assay [14], in assay [15], in [16] and in assay [17] was inactive.
